Assay outcomes deposited in PubChem by several laboratories.
Shown are actives, neighbours in structure and some others; about 4.6% of the full set was active somewhere.
TIM10 inh: TIM10 yeast growth inhibition | inhibition, % at 10 µM | S. cerevisiae TIM10 strain growth, BacTiter-Glo luminescence, 24 h | 330,000 compounds, 1.4% hits | AID 463195;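 active = inhibition of 40% or more at the single tested concentration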;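 note: wild-type TIM10 isogenic control strain grown at permissive 25 °C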
SKKanGAS inh: SKKanGAS growth inhibition | S. pyogenes SKKanGAS, kanamycin growth, BacTiter-Glo, 6 h | AID 1662 | 300,000 compounds, 1.3% hits | inhibition, % at 7.5 µM;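 active = mean replicate score, as percent of positive control median, at least 50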;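 note: strain carries kanamycin resistance gene driven by streptokinase promoter and grows in 40 µg/ml kanamycin; loss of luminescence reflects streptokinase promoter inhibition or plain growth inhibition; 0% = median of DMSO wells and 100% = positive control at its reference dose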
tim10-1 inh: growth inhibitors of tim10-1 mutant yeast; S. cerevisiae tim10-1 ts strain growth, BacTiter-Glo, 24 h; inhibition, % at 20 µM; 330,000 compounds, 2.2% hits;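 active = inhibition of at least 40%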;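 note: mutant grown at 25 °C; 0% = DMSO wells with yeast and 100% = wells holding no yeast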
PfHsp90 set2: reduces growth (ATP signal) of yeast expressing P. falciparum Hsp90; inhibition, % at 9.4 µM; 310,000 compounds, 0.32% hits; AID 504621; S. cerevisiae expressing PfHsp90, BacTiter-Glo ATP, 48 h; yeast lacking PDR1 and PDR3 efflux regulators;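 active = every replicate shows inhibition above about 80%, whatever the replicate mean, limit read from the data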;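 note: 0% = DMSO neutral controls and 100% = 20 µM radicicol positive controls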
NALP3 yeast inh: NALP3 inhibition in yeast; inhibition, % at 10 µM; 330,000 compounds, 0.39% hits; Yeast reconstituted NLRP3/ASC/caspase-1, beta-gal luminescence, 24 h;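 active = inhibition of 50% or more; inactive = inhibition below 50%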;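 note: plate controls were induced DMSO wells for no effect and uninduced yeast grown without galactose for full effect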
tim23-1 inh: tim23-1 yeast growth inhibition; inhibition, % at 20 µM; AID 463212; S. cerevisiae tim23-1 growth, BacTiter-Glo luminescence, 24 h; 330,000 compounds, 1.3% hits;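 active = growth inhibition of the mutant yeast at or above 50%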;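 note: temperature-sensitive mutant grown at 25 °C; plate controls were DMSO-treated mutant yeast for no effect and medium wells lacking yeast for full effect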
tim10 confirm: confirmation of TIM10 yeast growth inhibitors | shares compounds with TIM10 inh | S. cerevisiae tim10 strain growth, BacTiter-Glo luminescence, 24 h | inhibition, % at 10 µM | 4,600 compounds, 63% hits | AID 463215;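 active = inhibition of yeast growth at or above a set limit in either of two replicates at 10 µM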;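 note: this counterscreen used the strain with wild-type TIM10; 0% = yeast with DMSO and 100% = medium wells lacking yeast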
tim23-1 conf: confirmation of tim23-1 mutant yeast growth inhibitors | shares compounds with tim23-1 inh | S. cerevisiae tim23-1 growth, BacTiter-Glo luminescence, 24 h | inhibition, % at 20 µM | 4,400 compounds, 83% hits;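 active = inhibition above about 39% in either of two replicate wells at 20 µM, limit read from the data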;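 note: temperature-sensitive tim23-1 mutant grown at 25 °C; 0% = DMSO wells with yeast and 100% = medium wells without yeast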
An asterisk follows results filed as active; ? = inconclusive; · = not tested or not shown.

SMILES | TIM10 inh | SKKanGAS inh | tim10-1 inh | PfHsp90 set2 | NALP3 yeast inh | tim23-1 inh | tim10 confirm | tim23-1 conf
COCc1cc(=O)[nH]c(SCCS(=O)(=O)c2ccc(Cl)cc2Cl)n1 | 44* | 6 | 31 | -17 | -11 | 58* | 35* | 28
O=C(CN1C(=O)NC2(CCCC2)C1=O)N1CCc2ccccc2C1 | -3 | -1 | 11 | -1 | 12 | 4 | · | ·
CS(=O)(=O)c1ccc(Cl)c(C(=O)Nc2ccc3nc(N4CCOCC4)sc3c2)c1 | 12 | · | 9 | -16 | 11 | 20 | · | ·
CC(=O)c1c(C)[nH]c(C(=O)COC(=O)CN(C)S(=O)(=O)c2ccc(Cl)cc2)c1C | 15 | -3 | 20 | -1 | -1 | 28 | · | ·
CCCOc1ccc(C(=O)CCNC(Cc2c[nH]c3ccccc23)C(=O)O)cc1 (stereo unspecified) | 49* | -3 | 26 | 5 | 27 | 74* | 37* | 23
O=C(COC(=O)/C=C/c1ccc(C(F)(F)F)cc1)NCC1CCCO1 (stereo unspecified) | -2 | -3 | 4 | -10 | 17 | 17 | · | ·
CC(C)CC1Nc2ccc(C(=O)NCCCN3CCCCC3C)cc2NC1=O (stereo unspecified) | 9 | -4 | 6 | -7 | 17 | -5 | · | ·
Cc1ccc2cc3cc(C(=O)N4CC(C)CC(C)C4)oc3nc2c1 (stereo unspecified) | 48* | 8 | 38 | 31 | -7 | 53* | 39* | 60*
Cc1ccccc1-c1nc2cc(NC(=O)C3CC3)ccc2o1 | 63* | -9 | 16 | 12 | 35 | 71* | 54* | 75*
COc1cccc(OCc2cc(C(=O)N3CCN(C)C(c4ccccc4)C3)no2)c1 (stereo unspecified) | 41* | -1 | 39 | ? | 21 | 53* | 50* | 48*
COc1cccc(-c2onc3ccc(C(=O)/C=C/N(C)C)cc23)c1 | 26 | 8 | 29 | -22 | 12 | 29 | · | ·
Cc1ccc(NC(=O)c2ccccc2)s1 | 58* | -2 | 26 | · | 3 | 55* | 38* | 74*
O=S(=O)(/N=C(/c1ccccc1)N1CCOCC1)c1ccc(F)cc1 | -5 | -1 | 15 | 6 | -1 | 12 | · | ·
Cc1ccc(S(=O)(=O)N2C[C@@H]3[C@H]4CC[C@H](C4)[C@@H]3[C@@H](C)[C@H]2C#N)cc1 | 0 | · | 18 | 10 | · | 91* | · | 40*
COc1ccc(S(=O)(=O)NCCC(C)C)cc1C | -13 | 0 | 29 | -1 | 21 | 12 | · | ·
CO/C(N)=C(\C#N)N=Cc1ccccc1Cl | 47* | 2 | 23 | 11 | 6 | 52* | 11 | 64*
Cc1ccc2c(c1)COc1c3ccc(C(=O)NCC4CC4)cc3nn1-2 | 41* | 11 | 16 | 13 | 15 | 61* | 31* | 54*
O/C(=C\c1nc2ccccc2nc1/C=C(\O)c1ccccc1)c1ccccc1 | 45* | 9 | 37 | -8 | 16 | 63* | 54* | 68*
Cc1ccc2nsnc2c1NC(=O)c1cncc(Br)c1 | 9 | 2 | -4 | -12 | 11 | 14 | · | ·
CNC(=S)N/N=C(\C)c1ccc(C(C)(C)C)cc1 | 48* | -14 | 31 | 3 | 27 | 50* | 0 | 38
O=C(c1ccco1)N1CCC(c2nc3c(nnn3Cc3c(Cl)cccc3Cl)c(=O)[nH]2)CC1 | -18 | -10 | 1 | -8 | 3 | 9 | · | ·
CCN(CC(=O)Nc1cc(Cl)ccc1C)C(=O)CCS(=O)(=O)c1ccc(Cl)cc1 | 0 | 2 | 11 | -2 | 2 | 12 | · | ·
Cc1nc(-c2cnn(-c3ccccc3)c2)c2cc(C)oc2n1 | 34 | 24 | 24 | 3 | 27 | 51* | · | 45*
O=C(/C=C/c1ccc2c(c1)OCO2)NCCSCc1ccc(Cl)cc1Cl | 41* | 35 | 37 | -31 | 26 | 13 | 3 | ·
CC(NC(=O)c1ccc(Cl)cc1)C1CC2CCC1C2 (stereo unspecified) | -24 | 5 | -4 | 13 | 32 | 12 | · | ·
CCN(CC)S(=O)(=O)c1cccc(C(=O)N[C@H](C(=O)NCc2ccc(Cl)cc2)C(C)C)c1 | 15 | -1 | 9 | -11 | 4 | -1 | · | ·
Clc1cccc(CNCCCSc2ncccn2)c1 | -11 | · | -14 | -18 | -1 | -13 | · | ·
